Experiments:
Experiment in all cases: phage ELISA signal ratio (GST-PRM binding over GST background); higher = stronger binding of peptide-phage to the PRM
[1] = target: RANBP2 2924-3050 Ran_BP1 (domain begin residue: 2924, domain end residue: 3050)
In short: (§1)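 Human peptide recognition domains were expressed in 96-well plates as fusions to the C-terminus of glutathione S-transferase (GST) and selected against an M13 phage library displaying randomized hexadecapeptides, cysteine-free and glycine-flanked, on the gene-8 major coat protein. Five selection rounds were run, and approximately 48 individual clones from rounds 4 and 5 were tested by phage ELISA. Each value is the ELISA signal on the GST-domain fusion divided by the signal on GST alone. Positive clones were sequenced.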

[2] = target: RANBP2 1184-1310 Ran_BP1 (domain begin residue: 1184, domain end residue: 1310)
In short: as §1

[3] = target: RPA1 2-121 Rep-A_N (domain begin residue: 2, domain end residue: 121), P27694
RPA1 2-121 Rep-A_N (domain begin residue: 2, domain end residue: 121), P27694, sequence (P27694 whole entry): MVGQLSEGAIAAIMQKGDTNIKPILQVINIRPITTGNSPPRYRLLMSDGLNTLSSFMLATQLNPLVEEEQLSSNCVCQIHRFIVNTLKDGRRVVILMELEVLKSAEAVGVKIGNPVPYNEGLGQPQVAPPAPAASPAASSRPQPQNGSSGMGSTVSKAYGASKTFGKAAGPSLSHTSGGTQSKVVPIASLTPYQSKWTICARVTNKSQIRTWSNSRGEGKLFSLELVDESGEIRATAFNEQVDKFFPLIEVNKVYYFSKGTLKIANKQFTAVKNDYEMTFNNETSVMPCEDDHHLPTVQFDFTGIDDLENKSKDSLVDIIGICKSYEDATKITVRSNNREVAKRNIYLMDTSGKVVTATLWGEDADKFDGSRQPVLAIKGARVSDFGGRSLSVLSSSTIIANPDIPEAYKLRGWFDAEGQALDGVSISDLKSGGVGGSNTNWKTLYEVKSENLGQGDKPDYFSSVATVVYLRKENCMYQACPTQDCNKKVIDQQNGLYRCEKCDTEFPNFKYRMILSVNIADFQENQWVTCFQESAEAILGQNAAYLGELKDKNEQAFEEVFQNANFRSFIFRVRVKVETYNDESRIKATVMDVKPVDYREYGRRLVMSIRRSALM
In short: as §1

[4] = target: T1, RORB 212-470 Hormone_recep (domain begin residue: 212, domain end residue: 470), Q92753
T1 chain: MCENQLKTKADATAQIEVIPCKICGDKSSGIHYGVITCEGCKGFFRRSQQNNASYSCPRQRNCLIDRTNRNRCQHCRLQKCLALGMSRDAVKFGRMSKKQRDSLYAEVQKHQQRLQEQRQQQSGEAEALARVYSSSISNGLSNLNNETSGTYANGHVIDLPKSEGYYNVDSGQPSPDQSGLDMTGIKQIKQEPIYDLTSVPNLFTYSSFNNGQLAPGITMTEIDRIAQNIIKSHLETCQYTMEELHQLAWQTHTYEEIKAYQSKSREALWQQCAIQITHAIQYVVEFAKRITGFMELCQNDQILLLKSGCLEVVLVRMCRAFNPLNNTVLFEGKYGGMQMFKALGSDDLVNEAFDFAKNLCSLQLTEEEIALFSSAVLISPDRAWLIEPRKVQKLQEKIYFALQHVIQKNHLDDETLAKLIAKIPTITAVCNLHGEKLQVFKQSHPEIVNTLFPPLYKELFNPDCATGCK
In short: as §1

[5] = target: RANBP1 39-170 Ran_BP1 (domain begin residue: 39, domain end residue: 170), P43487
RANBP1 39-170 Ran_BP1 (domain begin residue: 39, domain end residue: 170), P43487, sequence (P43487 whole entry): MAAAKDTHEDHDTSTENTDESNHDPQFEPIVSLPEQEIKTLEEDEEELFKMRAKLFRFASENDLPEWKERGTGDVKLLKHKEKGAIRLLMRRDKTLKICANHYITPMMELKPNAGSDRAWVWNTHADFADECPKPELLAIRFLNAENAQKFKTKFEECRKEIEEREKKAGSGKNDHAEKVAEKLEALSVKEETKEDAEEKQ
In short: as §1

[6] = target: T2, RARA 175-421 Hormone_recep (domain begin residue: 175, domain end residue: 421), P10276
T2 chain: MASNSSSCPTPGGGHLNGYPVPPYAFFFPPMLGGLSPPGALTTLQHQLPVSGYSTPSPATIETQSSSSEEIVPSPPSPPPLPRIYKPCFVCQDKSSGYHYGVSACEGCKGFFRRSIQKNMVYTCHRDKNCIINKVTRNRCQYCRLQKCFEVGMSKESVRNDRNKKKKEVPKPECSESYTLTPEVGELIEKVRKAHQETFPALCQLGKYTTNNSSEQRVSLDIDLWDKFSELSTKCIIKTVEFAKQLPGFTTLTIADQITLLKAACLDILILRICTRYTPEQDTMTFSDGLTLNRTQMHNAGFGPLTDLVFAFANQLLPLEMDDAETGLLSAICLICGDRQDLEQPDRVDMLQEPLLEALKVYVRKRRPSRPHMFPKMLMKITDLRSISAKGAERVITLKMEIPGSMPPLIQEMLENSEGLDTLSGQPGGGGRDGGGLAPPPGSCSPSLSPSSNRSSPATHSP
In short: as §1

[7] = target: T3, RBM17 298-401 RRM_1 (domain begin residue: 298, domain end residue: 401), Q96I25
T3 chain: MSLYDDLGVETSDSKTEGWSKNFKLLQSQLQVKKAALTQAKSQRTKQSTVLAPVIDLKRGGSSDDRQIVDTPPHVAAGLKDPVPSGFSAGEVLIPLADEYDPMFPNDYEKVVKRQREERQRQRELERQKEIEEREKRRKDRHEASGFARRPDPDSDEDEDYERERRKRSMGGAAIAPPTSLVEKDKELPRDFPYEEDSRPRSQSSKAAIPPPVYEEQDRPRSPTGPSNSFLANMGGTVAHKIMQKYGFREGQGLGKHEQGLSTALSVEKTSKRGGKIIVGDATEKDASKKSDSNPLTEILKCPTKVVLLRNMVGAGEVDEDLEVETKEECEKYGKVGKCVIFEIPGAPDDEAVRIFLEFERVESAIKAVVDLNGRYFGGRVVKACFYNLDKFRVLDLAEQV
In short: as §1

[8] = target: SETD1A 2-220 RRM_1 (domain begin residue: 2, domain end residue: 220), O15047
SETD1A 2-220 RRM_1 (domain begin residue: 2, domain end residue: 220), O15047, sequence (O15047 whole entry): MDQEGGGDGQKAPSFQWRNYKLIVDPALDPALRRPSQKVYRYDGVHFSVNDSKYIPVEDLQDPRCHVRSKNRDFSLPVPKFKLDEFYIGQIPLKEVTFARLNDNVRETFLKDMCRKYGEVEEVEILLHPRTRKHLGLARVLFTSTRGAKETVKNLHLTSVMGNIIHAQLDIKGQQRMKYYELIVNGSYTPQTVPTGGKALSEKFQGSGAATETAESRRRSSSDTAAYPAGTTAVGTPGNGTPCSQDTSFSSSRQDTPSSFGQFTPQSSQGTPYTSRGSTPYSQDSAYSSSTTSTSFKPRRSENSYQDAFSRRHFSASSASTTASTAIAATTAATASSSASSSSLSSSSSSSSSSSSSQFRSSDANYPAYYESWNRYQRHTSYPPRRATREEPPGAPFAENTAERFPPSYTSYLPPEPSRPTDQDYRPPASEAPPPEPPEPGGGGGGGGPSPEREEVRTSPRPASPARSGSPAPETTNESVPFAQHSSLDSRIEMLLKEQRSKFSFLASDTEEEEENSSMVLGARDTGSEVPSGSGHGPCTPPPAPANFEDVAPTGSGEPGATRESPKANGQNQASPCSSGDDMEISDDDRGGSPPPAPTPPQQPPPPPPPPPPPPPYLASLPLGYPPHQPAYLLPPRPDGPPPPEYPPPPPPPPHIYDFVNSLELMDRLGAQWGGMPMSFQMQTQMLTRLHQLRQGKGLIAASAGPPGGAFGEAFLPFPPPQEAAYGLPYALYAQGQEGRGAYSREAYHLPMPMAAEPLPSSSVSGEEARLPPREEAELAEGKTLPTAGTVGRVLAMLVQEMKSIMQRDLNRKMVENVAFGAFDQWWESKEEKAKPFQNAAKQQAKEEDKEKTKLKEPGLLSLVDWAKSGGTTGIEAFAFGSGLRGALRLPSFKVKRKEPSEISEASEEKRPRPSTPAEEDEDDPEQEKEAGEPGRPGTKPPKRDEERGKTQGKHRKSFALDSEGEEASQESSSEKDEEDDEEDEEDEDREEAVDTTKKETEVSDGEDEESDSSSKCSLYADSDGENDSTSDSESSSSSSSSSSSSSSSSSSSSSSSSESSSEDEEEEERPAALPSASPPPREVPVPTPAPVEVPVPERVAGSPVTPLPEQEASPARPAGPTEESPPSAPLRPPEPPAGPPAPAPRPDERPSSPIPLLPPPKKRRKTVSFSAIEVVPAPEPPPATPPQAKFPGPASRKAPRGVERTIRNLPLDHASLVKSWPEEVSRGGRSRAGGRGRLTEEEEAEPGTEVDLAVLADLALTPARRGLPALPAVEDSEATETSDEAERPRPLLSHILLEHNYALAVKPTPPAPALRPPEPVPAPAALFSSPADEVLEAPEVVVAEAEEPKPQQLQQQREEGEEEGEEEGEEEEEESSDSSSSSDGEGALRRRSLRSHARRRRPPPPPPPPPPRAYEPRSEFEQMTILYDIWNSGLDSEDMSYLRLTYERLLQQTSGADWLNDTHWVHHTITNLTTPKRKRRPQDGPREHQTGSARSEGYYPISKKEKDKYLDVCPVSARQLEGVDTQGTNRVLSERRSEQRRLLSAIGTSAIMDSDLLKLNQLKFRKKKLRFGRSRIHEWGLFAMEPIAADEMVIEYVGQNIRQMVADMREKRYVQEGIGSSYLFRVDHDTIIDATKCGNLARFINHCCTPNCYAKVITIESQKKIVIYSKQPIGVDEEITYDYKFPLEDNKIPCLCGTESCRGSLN
In short: as §1

[9] = target: T4, RXRB 298-533 Hormone_recep (domain begin residue: 298, domain end residue: 533), P28702
T4 chain: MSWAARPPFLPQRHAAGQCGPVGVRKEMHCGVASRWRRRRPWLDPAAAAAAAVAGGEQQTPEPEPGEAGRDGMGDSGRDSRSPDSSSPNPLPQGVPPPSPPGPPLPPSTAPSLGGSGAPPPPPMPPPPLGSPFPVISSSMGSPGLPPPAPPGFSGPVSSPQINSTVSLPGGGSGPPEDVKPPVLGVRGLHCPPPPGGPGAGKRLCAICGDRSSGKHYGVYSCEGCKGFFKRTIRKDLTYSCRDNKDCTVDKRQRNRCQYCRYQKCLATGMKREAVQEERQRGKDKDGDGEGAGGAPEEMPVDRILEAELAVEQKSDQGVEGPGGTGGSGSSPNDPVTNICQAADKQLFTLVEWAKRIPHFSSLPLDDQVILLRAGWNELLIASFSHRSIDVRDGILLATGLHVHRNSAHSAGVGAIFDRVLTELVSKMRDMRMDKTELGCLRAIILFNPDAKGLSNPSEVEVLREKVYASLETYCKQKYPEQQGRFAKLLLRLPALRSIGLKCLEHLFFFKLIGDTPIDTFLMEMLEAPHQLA
In short: as §1

[10] = target: T5, RARG 183-417 Hormone_recep (domain begin residue: 183, domain end residue: 417), P13631
T5 chain: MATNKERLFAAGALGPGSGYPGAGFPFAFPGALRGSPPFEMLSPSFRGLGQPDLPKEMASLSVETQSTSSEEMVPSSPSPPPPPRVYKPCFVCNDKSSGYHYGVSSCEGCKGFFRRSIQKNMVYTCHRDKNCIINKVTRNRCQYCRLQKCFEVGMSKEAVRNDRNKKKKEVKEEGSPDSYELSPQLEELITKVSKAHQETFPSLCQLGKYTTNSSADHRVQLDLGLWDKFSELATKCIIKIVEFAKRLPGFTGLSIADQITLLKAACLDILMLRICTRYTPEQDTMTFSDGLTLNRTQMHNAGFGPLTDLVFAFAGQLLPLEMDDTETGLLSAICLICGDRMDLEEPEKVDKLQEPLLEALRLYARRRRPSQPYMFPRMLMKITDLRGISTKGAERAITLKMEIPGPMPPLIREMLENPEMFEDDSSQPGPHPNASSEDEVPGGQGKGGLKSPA
In short: as §1

[11] = target: T6, SFN 1-236 14-3-3 (domain begin residue: 1, domain end residue: 236), P31947
T6 chain: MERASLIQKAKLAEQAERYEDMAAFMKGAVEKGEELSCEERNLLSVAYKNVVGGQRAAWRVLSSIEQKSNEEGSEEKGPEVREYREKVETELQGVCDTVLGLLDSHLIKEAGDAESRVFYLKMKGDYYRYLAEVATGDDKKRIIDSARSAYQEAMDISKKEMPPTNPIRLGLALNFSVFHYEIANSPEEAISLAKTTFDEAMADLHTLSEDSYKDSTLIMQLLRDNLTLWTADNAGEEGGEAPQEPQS
In short: as §1

[12] = target: T7, S100A11 5-105 S_100+EF-hand_1 (domain begin residue: 5, domain end residue: 105), P31949
T7 chain: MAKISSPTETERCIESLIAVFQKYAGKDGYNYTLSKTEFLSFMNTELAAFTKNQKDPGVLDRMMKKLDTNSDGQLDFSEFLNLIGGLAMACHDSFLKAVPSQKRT
In short: as §1

[13] = target: RBBP5 2-538 WD40 (domain begin residue: 2, domain end residue: 538), Q15291
RBBP5 2-538 WD40 (domain begin residue: 2, domain end residue: 538), Q15291, sequence (Q15291 whole entry): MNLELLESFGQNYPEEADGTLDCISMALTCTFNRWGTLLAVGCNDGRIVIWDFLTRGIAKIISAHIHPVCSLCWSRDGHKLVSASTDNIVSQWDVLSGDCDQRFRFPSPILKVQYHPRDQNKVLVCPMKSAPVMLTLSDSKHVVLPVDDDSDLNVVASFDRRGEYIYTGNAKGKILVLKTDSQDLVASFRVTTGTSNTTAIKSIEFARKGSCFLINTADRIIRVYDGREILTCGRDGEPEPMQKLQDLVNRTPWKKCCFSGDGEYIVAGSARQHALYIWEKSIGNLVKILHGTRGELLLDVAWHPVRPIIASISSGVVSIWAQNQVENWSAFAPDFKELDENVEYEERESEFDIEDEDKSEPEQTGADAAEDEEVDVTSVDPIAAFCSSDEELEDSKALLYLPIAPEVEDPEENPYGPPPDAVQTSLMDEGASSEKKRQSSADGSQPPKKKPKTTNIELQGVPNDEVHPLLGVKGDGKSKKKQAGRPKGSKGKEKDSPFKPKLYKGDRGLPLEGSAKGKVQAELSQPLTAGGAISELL
In short: as §1

[14] = target: RPA2 202-270 RPA_C (domain begin residue: 202, domain end residue: 270), P15927
RPA2 202-270 RPA_C (domain begin residue: 202, domain end residue: 270), P15927, sequence (P15927 whole entry): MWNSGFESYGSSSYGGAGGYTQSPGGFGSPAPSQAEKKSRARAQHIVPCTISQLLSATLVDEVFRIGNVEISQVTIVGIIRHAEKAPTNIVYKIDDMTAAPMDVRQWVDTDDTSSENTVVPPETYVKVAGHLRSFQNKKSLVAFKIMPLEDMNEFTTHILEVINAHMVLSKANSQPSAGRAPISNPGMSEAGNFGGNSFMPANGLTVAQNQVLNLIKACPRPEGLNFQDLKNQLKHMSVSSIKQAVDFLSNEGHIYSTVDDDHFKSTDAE
In short: as §1

QDWWETALPQEPWHVV
phage ELISA signal ratio [1]: 22.7

WADEWEAPFVWKMQEV
phage ELISA signal ratio [2]: 3.11

VWEDWTYMEDWEMMVF
phage ELISA signal ratio [3]: 14.3

WEHHGWWTFWEEAPEQ
phage ELISA signal ratio [4]: 4.7

PPLPPDKNDWHVEYMP
phage ELISA signal ratio [5]: 15.6

SQIQRYIDEAMTHQST
phage ELISA signal ratio [6]: 13.4

EVEDMQWLEENWLVFW
phage ELISA signal ratio [3]: 12

YRWDRQPSQEAVSSKY
phage ELISA signal ratio [7]: 4.04

FDPLWMALPEDKVHEM
phage ELISA signal ratio [1]: 3.06

HMAWDVIWDNIYLADS
phage ELISA signal ratio [8]: 4.42

LDHMNWPEHDWLWATM
phage ELISA signal ratio [9]: 16.1

PYGPFKSFEYMDIQRT
phage ELISA signal ratio [10]: 26.7

QYMLMSLPEDDWATPH
phage ELISA signal ratio [1]: 4.31

DEELWAAPFTWGPVLE
phage ELISA signal ratio [2]: 4.84

QEFWERYTIPMWVDSF
phage ELISA signal ratio [5]: 13.7

EWDWPSDHSWWEYIQH
phage ELISA signal ratio [1]: 8.48

DWVLYKEWVPQWPHNF
phage ELISA signal ratio [11]: 17.1

DMEQWWMELPQVPMYA
phage ELISA signal ratio [5]: 23.1

LSTDFLQMEHFWNQQF
phage ELISA signal ratio [1]: 3.07

PQWWHNMPALPDDIIH
phage ELISA signal ratio [5]: 14.7

VSWWDDGLVYDWMSEF
phage ELISA signal ratio [3]: 16.5

MGYWDYLPPVPGETWG
phage ELISA signal ratio [5]: 15.4

GAWDWQLDQLLMQYLE
phage ELISA signal ratio [6]: 4.72

RQSQLQMWIWDATQDE
phage ELISA signal ratio [6]: 3.71

YIHDWEMFEHWENLWG
phage ELISA signal ratio [3]: 9.27

MEQWWHGEDIMWHWWE
phage ELISA signal ratio [12]: 3.64

YPEHQWLEQHMFQTVQ
phage ELISA signal ratio [9]: 14.3

YNFPMDWDQIPITWPQ
phage ELISA signal ratio [8]: 6.17

QIEYWNSMEQTWVQSQ
phage ELISA signal ratio [13]: 9.82

WQSWDDWDRPMHPMEN
phage ELISA signal ratio [2]: 6.6

TPTDTAESIWEMYKKM
phage ELISA signal ratio [9]: 28

AQMAPRWDQMQPVMVE
phage ELISA signal ratio [7]: 5.16

WEWSPLPPDVETFSQI
phage ELISA signal ratio [5]: 15.9

NDEWDHPFTFNPGVPP
phage ELISA signal ratio [2]: 5.9

YVTDLEMIETWNKFIN
phage ELISA signal ratio [3]: 16.4

YIQDWEMMDVWNTLVG
phage ELISA signal ratio [3]: 18

MWGGEDDLVQAWLEQF
phage ELISA signal ratio [3]: 9.46

PTEAEWGIWHDLPDYE
phage ELISA signal ratio [5]: 10.1

ESNEMWEWVMNQAHVW
phage ELISA signal ratio [9]: 11.2

WPEYMSWDDAYWMTML
phage ELISA signal ratio [6]: 4.17

IFYWDFESQTWTMSAP
phage ELISA signal ratio [13]: 3.49

WMMTLPPDMPGEWQVV
phage ELISA signal ratio [5]: 11

EFDAMQAHWNVLHPEG
phage ELISA signal ratio [1]: 8.19

YWTWDDFQEMFLRLER
phage ELISA signal ratio [12]: 4.97

SKMDEWPPEPWELMKL
phage ELISA signal ratio [2]: 4.23

IEQAELIWMEYKKQTK
phage ELISA signal ratio [9]: 6.73

WELSDYTLIQAYDQIM
phage ELISA signal ratio [3]: 13.8

FDVPLPLEHDWWTSWV
phage ELISA signal ratio [1]: 3.39

WGQMPLPVDMPETWNF
phage ELISA signal ratio [5]: 21

EEMPWYFIEDWEMEMY
phage ELISA signal ratio [3]: 10.6

QAVVPWQMPLPDWIVS
phage ELISA signal ratio [5]: 18.4

IDSYEHHSTGMVPLPD
phage ELISA signal ratio [5]: 26.3

YYVLDSEMETIWQSIL
phage ELISA signal ratio [3]: 15.3

QKVHPWDDWDSPFMWF
phage ELISA signal ratio [2]: 12.9

TEIALPWPDRAERAYL
phage ELISA signal ratio [5]: 16.3

WQWNGVWPDIIWVQVE
phage ELISA signal ratio [14]: 7.24

TDMEYWEPFTDEELSM
phage ELISA signal ratio [3]: 10

— the supplement of paper PMC7724964
